# Source: paper PMC8384837, “Expanding the binding specificity for RNA recognition by a PUF domain”
# Assays:
# Assay in all cases: yeast three-hybrid, YBZ-1, SC-Leu-His + 0.5 mM 3-AT, 4 days
# Conditions in all cases: tags: N-Gal4 AD-HA kept; label: inside an RPR1-promoter hybrid RNA with tandem MS2 sites; ssRNA
# PUM1 PUF domain R4-WAV = PUM1 PUF domain R4-WAV (Homo sapiens, UniProt Q14671 828-1176, N971W;H972A;Q975V)
# Outline: (§1)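 Pumilio-1 PUF domain libraries, randomized (NNK) at the three base-contacting residues of each repeat, were co-expressed with matching RNA elements from a centromeric plasmid in strain YBZ-1 (LexA–MS2 coat fusion, HIS3 reporter). Transformants were plated on SC-Leu (input) and SC-Leu-His + 0.5 mM 3-AT (selection) for four days, and repeat regions were PCR-amplified and Illumina-sequenced. The interaction score is the log2 change in variant frequency from input to selection, with pseudocount 1 where absent.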
# PUM1 PUF domain R2-MWG = PUM1 PUF domain R2-MWG (Homo sapiens, UniProt Q14671 828-1176, N899M;Y900W;Q903G)
# Outline: as §1
# PUM1 PUF domain R2-SWF = PUM1 PUF domain R2-SWF (Homo sapiens, UniProt Q14671 828-1176, N899S;Y900W;Q903F)
# Outline: as §1
# PUM1 PUF domain R5-LHI = PUM1 PUF domain R5-LHI (Homo sapiens, UniProt Q14671 828-1176, C1007L;R1008H;Q1011I)
# Outline: as §1
# PUM1 PUF domain R3-MRW = PUM1 PUF domain R3-MRW (Homo sapiens, UniProt Q14671 828-1176, C935M;Q939W)
# Outline: as §1
# PUM1 PUF domain R5-NGR = PUM1 PUF domain R5-NGR (Homo sapiens, UniProt Q14671 828-1176, C1007N;R1008G;Q1011R)
# Outline: as §1
# PUM1 PUF domain R3-RSR = PUM1 PUF domain R3-RSR (Homo sapiens, UniProt Q14671 828-1176, C935R;R936S;Q939R)
# Outline: as §1
# PUM1 PUF domain R4-AHV = PUM1 PUF domain R4-AHV (Homo sapiens, UniProt Q14671 828-1176, N971A;Q975V)
# Outline: as §1
# PUM1 PUF domain R4-PYF = PUM1 PUF domain R4-PYF (Homo sapiens, UniProt Q14671 828-1176, N971P;H972Y;Q975F)
# Outline: as §1
# PUM1 PUF domain R5-RYP = PUM1 PUF domain R5-RYP (Homo sapiens, UniProt Q14671 828-1176, C1007R;R1008Y;Q1011P)
# Outline: as §1
# Sequence of PUM1 PUF domain R4-WAV (Q14671 828-1176 N971W/H972A/Q975V): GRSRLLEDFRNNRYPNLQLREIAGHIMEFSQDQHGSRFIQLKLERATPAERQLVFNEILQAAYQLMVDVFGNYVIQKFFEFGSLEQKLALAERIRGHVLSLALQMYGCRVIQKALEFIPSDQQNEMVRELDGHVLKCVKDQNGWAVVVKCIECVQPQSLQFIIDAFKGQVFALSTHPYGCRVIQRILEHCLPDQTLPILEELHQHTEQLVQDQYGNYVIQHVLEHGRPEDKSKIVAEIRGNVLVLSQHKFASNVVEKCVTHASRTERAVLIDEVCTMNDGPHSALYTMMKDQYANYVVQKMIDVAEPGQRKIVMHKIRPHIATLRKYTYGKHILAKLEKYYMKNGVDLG
sequence,measurement,setting,value
GGCUAGAACUAGUGGAUCCCCCGGCGCCCGGCGGCUCGAGCCCGGGUAAGUGUACAUAGUCUGCAUGCCGCCGGGCGCCAUGCCUGCAGGUCGACUCUAGAAAACAUG,binding signal,PUM1 PUF domain R4-WAV,2.23 log2 enrichment (interaction score)
GGCUAGAACUAGUGGAUCCCCCGGCGCCCGGCGGCUCGAGCCCGGGUAAGUGUAAAAAGUCUGCAUGCCGCCGGGCGCCAUGCCUGCAGGUCGACUCUAGAAAACAUG,binding signal,PUM1 PUF domain R2-MWG,1.87 log2 enrichment (interaction score)
same,binding signal,PUM1 PUF domain R2-SWF,2.22 log2 enrichment (interaction score)
GGCUAGAACUAGUGGAUCCCCCGGCGCCCGGCGGCUCGAGCCCGGGUAAGUGUAUAUAGUCUGCAUGCCGCCGGGCGCCAUGCCUGCAGGUCGACUCUAGAAAACAUG,binding signal,PUM1 PUF domain R4-WAV,5.71 log2 enrichment (interaction score)
GGCUAGAACUAGUGGAUCCCCCGGCGCCCGGCGGCUCGAGCCCGGGUAAGUGUUAAUAGUCUGCAUGCCGCCGGGCGCCAUGCCUGCAGGUCGACUCUAGAAAACAUG,binding signal,PUM1 PUF domain R5-LHI,3.78 log2 enrichment (interaction score)
GGCUAGAACUAGUGGAUCCCCCGGCGCCCGGCGGCUCGAGCCCGGGUAAGUGUAAGUAGUCUGCAUGCCGCCGGGCGCCAUGCCUGCAGGUCGACUCUAGAAAACAUG,binding signal,PUM1 PUF domain R3-MRW,5.09 log2 enrichment (interaction score)
GGCUAGAACUAGUGGAUCCCCCGGCGCCCGGCGGCUCGAGCCCGGGUAAGUGUCAAUAGUCUGCAUGCCGCCGGGCGCCAUGCCUGCAGGUCGACUCUAGAAAACAUG,binding signal,PUM1 PUF domain R5-NGR,2.58 log2 enrichment (interaction score)
same,binding signal,PUM1 PUF domain R5-LHI,0.32 log2 enrichment (interaction score)
GGCUAGAACUAGUGGAUCCCCCGGCGCCCGGCGGCUCGAGCCCGGGUAAGUGUAAUUAGUCUGCAUGCCGCCGGGCGCCAUGCCUGCAGGUCGACUCUAGAAAACAUG,binding signal,PUM1 PUF domain R3-RSR,3.41 log2 enrichment (interaction score)
same,binding signal,PUM1 PUF domain R3-MRW,2.07 log2 enrichment (interaction score)
GGCUAGAACUAGUGGAUCCCCCGGCGCCCGGCGGCUCGAGCCCGGGUAAGUGUAAAUAGUCUGCAUGCCGCCGGGCGCCAUGCCUGCAGGUCGACUCUAGAAAACAUG,binding signal,PUM1 PUF domain R4-AHV,4.52 log2 enrichment (interaction score)
same,binding signal,PUM1 PUF domain R4-PYF,7.96 log2 enrichment (interaction score)
same,binding signal,PUM1 PUF domain R4-WAV,2.33 log2 enrichment (interaction score)
same,binding signal,PUM1 PUF domain R5-RYP,2.37 log2 enrichment (interaction score)
same,binding signal,PUM1 PUF domain R2-SWF,1.61 log2 enrichment (interaction score)
GGCUAGAACUAGUGGAUCCCCCGGCGCCCGGCGGCUCGAGCCCGGGUAAGUGUAAAGAGUCUGCAUGCCGCCGGGCGCCAUGCCUGCAGGUCGACUCUAGAAAACAUG,binding signal,PUM1 PUF domain R2-MWG,3.95 log2 enrichment (interaction score)
